Test results: PubChem BioAssay (NCATS)
Where “and” joins values, the source holds several entries; their conditions need not be identical. Equal entries are not always repeated. Records with an inconclusive call do not appear. Calls of active or inactive are those of the source. Calls follow the shape of the dose curve; as a rule, active = well fitted curve in the direction sought with a large enough effect; inconclusive = small, poorly fitted or top-dose-only effect, or another doubt; inactive = no such curve, though single readings can be large; an effect the other way counts as inactive or inconclusive.

Experiments:
HaCat [1] = assay: Cytotoxic Profiling of Annotated Libraries Using Quantitative High-Throughput Screening (AID 1296008); details: Five cell lines viability, CellTiter-Glo ATP luminescence, 48-72 h; max response: hits give low values; also: nearly all actives have a fitted effect of over 60% in size
How it was run: (§1)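 Cytotoxicity was measured as CellTiter-Glo ATP luminescence, read after 10 min at room temperature. Compound treatment of the cells lasted 48 or 72 hr at 37 degrees Celsius in a qHTS format.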

KB-3-1 = assay: as above; details: Five cell lines viability, CellTiter-Glo ATP luminescence, 48-72 h; max response: hits give low values
How it was run: as §1

NIH3T3 [2] = assay: as above; details: Five cell lines viability, CellTiter-Glo ATP luminescence, 48-72 h; max response: hits give low values
How it was run: as §1

MCC-13 = assay: qHTS assay to identify novel small-molecules to repurpose for Merkel cell carcinoma treatment (AID 1296009); details: MCC and control cell lines, CellTiter-Glo viability, 72 h; series mostly up to 46 µM; also: nearly all actives have a fitted effect of over 60% in size
How it was run: (§2)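 72 hr, 37 degree celsius; NPC 8-pt / MIPE 11-pt dose response; compound pinned in DMSO; CellTiter-Glo, 10 min RT, luminescence; normalized to no-cell and DMSO controls.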

MCC-26 = assay: as above; details: MCC and control cell lines, CellTiter-Glo viability, 72 h; series mostly up to 46 µM
How it was run: as §2

MKL-2 = assay: as above; details: MCC and control cell lines, CellTiter-Glo viability, 72 h; series mostly up to 46 µM
How it was run: as §2

UISO = assay: as above; details: MCC and control cell lines, CellTiter-Glo viability, 72 h; series mostly up to 46 µM
How it was run: as §2

C33A = assay: Primary qHTS to identify gynecologic anti-cancer compounds using libraries of approved drugs and bioactive compounds (AID 1345084); details: Gynecologic cancer cell panel viability, ATPlite luminescence, 48 h; series mostly up to 57.5 µM; also: nearly all actives have a fitted effect of over 55% in size
How it was run: (§3)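 Luminescence from the ATPlite ATP-monitoring reagent indicates viable cell number; lower signal means cytotoxicity. Cells received compound 16 h after seeding and were exposed for 48 h across five concentrations.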

CAOV3 = assay: as above; details: Gynecologic cancer cell panel viability, ATPlite luminescence, 48 h; series mostly up to 57.5 µM
How it was run: as §3

CASKI = assay: as above; details: Gynecologic cancer cell panel viability, ATPlite luminescence, 48 h; series mostly up to 57.5 µM
How it was run: as §3

Es-2 = assay: as above; details: Gynecologic cancer cell panel viability, ATPlite luminescence, 48 h; series mostly up to 57.5 µM
How it was run: as §3

HeLa = assay: as above; details: Gynecologic cancer cell panel viability, ATPlite luminescence, 48 h; series mostly up to 57.5 µM
How it was run: as §3

Hek293T = assay: as above; details: Gynecologic cancer cell panel viability, ATPlite luminescence, 48 h, control line for the selectivity index; series mostly up to 57.5 µM
How it was run: as §3

JEG-3 = assay: as above; details: Gynecologic cancer cell panel viability, ATPlite luminescence, 48 h; series mostly up to 57.5 µM
How it was run: as §3

MKL-1 = assay: qHTS assay to identify novel small-molecules to repurpose for Merkel cell carcinoma treatment (AID 1296009); details: MCC and control cell lines, CellTiter-Glo viability, 72 h; series mostly up to 46 µM; also: nearly all actives have a fitted effect of over 60% in size
How it was run: as §2

WaGa = assay: as above; details: MCC and control cell lines, CellTiter-Glo viability, 72 h; series mostly up to 46 µM
How it was run: as §2

OV90 = assay: Primary qHTS to identify gynecologic anti-cancer compounds using libraries of approved drugs and bioactive compounds (AID 1345084); details: Gynecologic cancer cell panel viability, ATPlite luminescence, 48 h; series mostly up to 57.5 µM; also: nearly all actives have a fitted effect of over 55% in size
How it was run: as §3

HACAT [3] = assay: qHTS assay to identify novel small-molecules to repurpose for Merkel cell carcinoma treatment (AID 1296009); details: MCC and control cell lines, CellTiter-Glo viability, 72 h; at 44.8 µM (top of the series) unless noted; also: nearly all actives have a fitted effect of over 60% in size
How it was run: as §2

NIH3T3 [4] = assay: as above; details: MCC and control cell lines, CellTiter-Glo viability, 72 h; at 44.8 µM (top of the series) unless noted
How it was run: as §2
% is scaled to controls: 0 for no effect and ±100 for the full control effect; potency is read from the fitted curve at half-maximal effect.

Cc1cc(N)c2cc(NC(=O)Nc3ccc4nc(C)cc(N)c4c3)ccc2n1
inactive: max response (HaCat [1]) -0.42% | max response (KB-3-1) -4.37% | max response (NIH3T3 [2]) -1.27% | Potency (MCC-13) | Potency (MCC-26) | Potency (MKL-2) | Potency (UISO) | Potency (C33A) | Potency (CAOV3) | Potency (CASKI) | Potency (Es-2) | Potency (HeLa) | Potency (Hek293T) | Potency (JEG-3)

CC[N+](CC)(CCNC(=O)C(=O)NCC[N+](CC)(CC)Cc1ccccc1Cl)Cc1ccccc1Cl
inactive: max response (HaCat [1]) -1.93% | max response (KB-3-1) -5.89% | max response (NIH3T3 [2]) 3.32% | Potency (MCC-13) | Potency (MCC-26) | Potency (MKL-1) | Potency (MKL-2) | Potency (UISO) | Potency (WaGa) | Potency (C33A) | Potency (CAOV3) | Potency (CASKI) | Potency (Es-2) | Potency (HeLa) | Potency (Hek293T) | Potency (JEG-3) | Potency (OV90)

CCN(CC)CCOC(=O)C(c1ccccc1)C1CCCCC1 (centres undefined)
inactive: outcome (HaCat [1]) | max response (KB-3-1) -2.77% | outcome (HACAT [3]) | Potency (MCC-13) | Potency (MKL-1) | Potency (UISO) | Potency (WaGa) | Potency (C33A) | Potency (CAOV3) | Potency (CASKI) | Potency (Es-2) | Potency (HeLa) | Potency (Hek293T) | Potency (JEG-3)

C=C1C[C@H]2[C@@H]3C=C(C)C4=CC(=O)CC[C@]4(C)[C@H]3CC[C@]2(C)[C@@]1(OC(C)=O)C(C)=O
inactive: max response (HaCat [1]) -2.22% | max response (KB-3-1) 17.3% | max response (NIH3T3 [2]) -3.66% | Potency (MCC-13) | Potency (MCC-26) | Potency (MKL-1) | Potency (UISO) | Potency (C33A) | Potency (CASKI) | Potency (Es-2) | Potency (HeLa) | Potency (Hek293T) | Potency (JEG-3) | Potency (OV90)

COCc1c(C(C)C)nc(C(C)C)c(/C=C/[C@@H](O)C[C@@H](O)CC(=O)O)c1-c1ccc(F)cc1
inactive: Potency (CASKI)
active: Potency (HaCat [1]) 841 nM | Potency (KB-3-1) 1840 nM | Potency (NIH3T3 [2]) 2.37 µM | Potency (MCC-13) 1190 nM | Potency (MKL-1) 750 nM | Potency (UISO) 473 nM | Potency (WaGa) 1060 nM | Potency (HeLa) 1.78 µM | Potency (OV90) 1.78 µM

NC[C@H]1O[C@H](O[C@H]2[C@H](O[C@@H]3O[C@H](CO)[C@@H](O)[C@H]3O)C(O)[C@H](N)C[C@@H]2N)[C@H](N)[C@@H](O)[C@@H]1O (some centres undefined)
inactive: max response (HaCat [1]) -0.678% | max response (KB-3-1) -2.19% | outcome (NIH3T3 [2]) | activity change, negative = cytotoxicity (MCC-13) 8.98% [at 9.22 µM] | activity change, negative = cytotoxicity (MKL-1) 2.77% [at 9.22 µM] | activity change, negative = cytotoxicity (MKL-2) -8.12% [at 9.22 µM] | outcome (NIH3T3 [4]) inactive [at 9.27 µM] | activity change, negative = cytotoxicity (UISO) 20% [at 9.22 µM] | activity change, negative = cytotoxicity (WaGa) 13.9% [at 9.22 µM] | activity change, negative = cytotoxicity (C33A) 11.5% [at 11.6 µM] | activity change, negative = cytotoxicity (CAOV3) -25.7% [at 11.6 µM] | activity change, negative = cytotoxicity (CASKI) 15.2% [at 11.6 µM] | activity change, negative = cytotoxicity (Es-2) -3.21% [at 11.6 µM] | activity change, negative = cytotoxicity (HeLa) 8.62% [at 11.6 µM] | activity change, negative = cytotoxicity (Hek293T) -5.51% [at 11.6 µM] | activity change, negative = cytotoxicity (JEG-3) -0.299% [at 11.6 µM] | activity change, negative = cytotoxicity (OV90) 0.648% [at 11.6 µM]

CC(=O)c1ccc2c(c1)N(CCCN1CCC(CCO)CC1)c1ccccc1S2
active: Potency (MKL-2) 21100 nM
inactive: outcome (HaCat [1]) | max response (KB-3-1) -5.25% | outcome (HACAT [3]) | Potency (MCC-13) | Potency (MCC-26) | Potency (MKL-1) | Potency (C33A) | Potency (Es-2) | Potency (HeLa) | Potency (Hek293T) | Potency (JEG-3)

C[C@]12C=CC(=O)C=C1[C@@H](F)C[C@@H]1[C@@H]2[C@@H](O)C[C@@]2(C)[C@H]1CC[C@]2(O)C(=O)CO
inactive: max response (HaCat [1]) -4.4% | max response (KB-3-1) 8% and -2.32% | max response (NIH3T3 [2]) -3.51% | Potency (MCC-13) | Potency (MCC-26) | Potency (MKL-1) | Potency (MKL-2) | Potency (UISO) | Potency (WaGa) | Potency (C33A) | Potency (CAOV3) | Potency (CASKI) | Potency (Es-2) | Potency (HeLa) | Potency (Hek293T) | Potency (JEG-3) | Potency (OV90)

CC(C)n1nc(-c2cc3cc(O)ccc3[nH]2)c2c(N)ncnc21
inactive: Potency (JEG-3)
active: Potency (HaCat [1]) 23100 nM | Potency (KB-3-1) 1300 nM | Potency (NIH3T3 [2]) 2.37 µM and 1.16 µM | Potency (MCC-13) 16800 nM | Potency (MCC-26) 11900 nM | Potency (MKL-1) 10600 nM | Potency (MKL-2) 8410 nM | Potency (UISO) 9440 nM | Potency (WaGa) 2990 nM | Potency (C33A) 794 nM | Potency (CASKI) 8.91 µM and 15.8 µM | Potency (Es-2) 3.16 µM and 2.24 µM | Potency (HeLa) 17.8 µM and 14.1 µM | Potency (Hek293T) 3980 nM | Potency (OV90) 5.01 µM and 2.82 µM

C[C@@H](CN(C)C)CN1c2ccccc2Sc2ccccc21
inactive: max response (HaCat [1]) -0.198% | max response (KB-3-1) -9.85% | max response (NIH3T3 [2]) -1.51% | Potency (MCC-13) | Potency (MCC-26) | Potency (UISO) | Potency (WaGa) | Potency (C33A) | Potency (CAOV3) | Potency (CASKI) | Potency (Es-2) | Potency (HeLa) | Potency (Hek293T) | Potency (JEG-3)
active: Potency (MKL-2) 23700 nM

NC(=O)C(=O)N/N=C/c1ccc([N+](=O)[O-])o1
inactive: outcome (HaCat [1]) | max response (KB-3-1) 30.2% | outcome (HACAT [3]) | Potency (MCC-13) | Potency (MCC-26) | Potency (C33A) | Potency (CAOV3) | Potency (CASKI) | Potency (Es-2) | Potency (HeLa) | Potency (Hek293T) | Potency (JEG-3) | Potency (OV90)
active: Potency (MKL-1) 26600 nM | Potency (MKL-2) 7500 nM | Potency (UISO) 29900 nM | Potency (WaGa) 15000 nM

O=C(CCN1CCC(c2ccccc2)C1)c1ccc2c(c1)OCCO2 (centres undefined)
active: Potency (MKL-1) 2660 nM | Potency (MKL-2) 841 nM | Potency (WaGa) 2990 nM
inactive: outcome (HaCat [1]) | max response (KB-3-1) -5.38% | outcome (HACAT [3]) | Potency (MCC-26) | Potency (C33A) | Potency (CAOV3) | Potency (CASKI) | Potency (Es-2) | Potency (HeLa) | Potency (Hek293T) | Potency (JEG-3) | Potency (OV90)

COc1cccc2c1C(=O)c1c(O)c3c(c(O)c1C2=O)C[C@@](O)(C(=O)CO)C[C@@H]3O[C@H]1C[C@H](N)[C@H](O)[C@H](C)O1
active: Potency (HaCat [1]) 944 nM | Potency (NIH3T3 [2]) 0.15 µM | Potency (MCC-13) 5960 nM | Potency (MCC-26) 2110 nM | Potency (MKL-1) 211 nM | Potency (UISO) 750 nM | Potency (C33A) 2820 nM | Potency (CASKI) 2 µM | Potency (Es-2) 10 µM | Potency (HeLa) 22.4 µM | Potency (Hek293T) 7940 nM | Potency (JEG-3) 2820 nM | Potency (OV90) 4.47 µM
inactive: max response (KB-3-1) -13.1%

Cc1cc(=O)n(-c2ccccc2)n1C
inactive: max response (HaCat [1]) -15.6% | max response (KB-3-1) 3.76% | max response (NIH3T3 [2]) -41.4% | Potency (MCC-13) | Potency (MCC-26) | Potency (MKL-1) | Potency (MKL-2) | Potency (UISO) | Potency (WaGa) | Potency (C33A) | Potency (CAOV3) | Potency (CASKI) | Potency (Es-2) | Potency (HeLa) | Potency (Hek293T) | Potency (JEG-3) | Potency (OV90)
